Assay outcomes (PubChem)
This is a sample that favours compounds with a hit; in the whole collection about 11% have one here.
BAZ2B block – inhibitors of human BAZ2B bromodomain. Q9UIF8. Potency, µM (series often up to 114 µM), for the others: at the highest dose activity change, negative = inhibition, most hits filed as inhibitors. 360,000 tested, 4.4% active. AlphaScreen BAZ2B-H3K14Ac peptide displacement; further: on the % scale 0 is the no-effect control and ±100 the full control effect; nearly all actives have a fitted effect of over 60% in size
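Protein-peptide AlphaScreen: BAZ2B 50 nM, b-H3K14Ac 50 nM, 1x PBS pH 7.4 + 0.01% Tween-20. Preincubation 30 min RT; cpd 30 min RT (top 110 uM); beads 20 min RT, light-protected.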
L3MBTL1 inh – blocks human L3MBTL1; AID 485360; 230,000 tested, 0.66% active; Potency, µM (top dose mostly 57.1 µM), for the others: at the highest dose activity, negative = inhibition, hits mostly inhibitors; Q9Y468; AlphaScreen L3MBTL1–H3K9me1 peptide binding; further: on the % scale 0 is the no-effect control and ±100 the full control effect; nearly all actives have a fitted effect of over 60% in size
Target sequence (Q9Y468 whole entry, looked up): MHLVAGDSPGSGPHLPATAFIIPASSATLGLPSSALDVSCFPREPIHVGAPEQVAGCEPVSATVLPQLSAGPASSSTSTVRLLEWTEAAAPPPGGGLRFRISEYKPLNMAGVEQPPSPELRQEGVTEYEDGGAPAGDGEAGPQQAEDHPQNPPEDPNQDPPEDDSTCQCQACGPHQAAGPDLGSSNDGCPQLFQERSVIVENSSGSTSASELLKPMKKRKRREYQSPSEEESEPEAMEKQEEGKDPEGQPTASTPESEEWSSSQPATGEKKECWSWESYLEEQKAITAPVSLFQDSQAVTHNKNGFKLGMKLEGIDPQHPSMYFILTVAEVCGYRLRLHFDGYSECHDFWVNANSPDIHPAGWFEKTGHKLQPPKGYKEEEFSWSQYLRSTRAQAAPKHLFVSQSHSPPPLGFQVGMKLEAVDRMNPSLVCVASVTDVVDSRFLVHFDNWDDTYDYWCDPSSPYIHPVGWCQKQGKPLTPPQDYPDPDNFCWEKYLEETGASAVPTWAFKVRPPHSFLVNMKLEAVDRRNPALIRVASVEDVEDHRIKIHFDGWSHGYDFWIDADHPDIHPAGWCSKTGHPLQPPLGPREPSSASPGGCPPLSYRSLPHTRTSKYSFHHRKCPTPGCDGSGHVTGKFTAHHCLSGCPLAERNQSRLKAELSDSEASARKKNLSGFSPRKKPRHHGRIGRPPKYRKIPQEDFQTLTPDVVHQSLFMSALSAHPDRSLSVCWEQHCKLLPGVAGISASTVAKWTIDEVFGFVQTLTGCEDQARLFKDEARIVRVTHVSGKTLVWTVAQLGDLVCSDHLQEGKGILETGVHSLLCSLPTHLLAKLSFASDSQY
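L3MBTL1 (50 nM) pre-complexed 30 min with biotinylated H3(1-15)K9me1 peptide (75 nM), then compounds added for 30 min at room temperature; AlphaScreen streptavidin donor/nickel chelate acceptor beads (10 ug/mL final) read after 30 min dark incubation.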
JMJD2A Tudor inh – JMJD2A Tudor domain (human) inhibition | O75164 | AlphaScreen JMJD2A-Tudor / H3K4me3 peptide binding | Potency, µM (series often up to 114 µM), for the others: at the highest dose activity change, negative = inhibition, actives largely listed as inhibitors | 390,000 tested, 4.4% active; further: on the % scale 0 is the no-effect control and ±100 the full control effect; nearly all actives have a fitted effect of over 50% in size
G9a block – G9a (human) methyltransferase inhibition; Potency, µM (top dose mostly 102 µM), without a hit: at the highest dose activity, negative = inhibition, usual class: inhibitors; AID 504332; 350,000 tested, 8.8% active; G9a H3K9 monomethylation, AlphaScreen, 2 h; Q96KQ7; further: on the % scale 0 is the no-effect control and ±100 the full control effect; nearly all actives have a fitted effect of over 75% in size
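G9a (20 nM) preincubated 15 min RT with compounds, then 500 nM biotinylated H3K9 peptide and 20 uM SAM added; 2 h RT reaction. Monomethyl-H3K9 product detected by AlphaScreen with anti-H3K9me1 antibody, streptavidin donor and anti-rabbit IgG acceptor beads.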
HP1b chromo inh – blocks HP1-beta chromodomain binding to methylated histone tails. AlphaScreen HP1-beta / biotin-H3K9me3 peptide binding. 390,000 tested, 0.56% active. P83916. Potency, µM (series often up to 114 µM), inactives show at the highest dose activity change, negative = inhibition, actives largely listed as inhibitors; further: nearly all actives have a fitted effect of over 70% in size
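HP1-beta protein (50 nM final) preincubated 30 min at room temperature with biotinylated H3(1-18)K9me3 peptide (50 nM) in PBS pH 7.4, 0.01% Tween-20, then compound added for 30 min. AlphaScreen streptavidin donor/nickel chelate acceptor beads (10 ug/mL final), 30 min dark, luminescence read.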
* = called active by the depositor; ? = inconclusive; / = not tested or not shown; [ ] = another dose, or the depositor's remark. The call rests on the fitted dose curve; in most records, active means well fitted inhibition curve with a large enough effect; inconclusive means small, poorly fitted or top-dose-only effect; inactive means no such curve, though single readings can be large or run the other way. Potency means the concentration at half of the fitted maximal effect.

SMILES	BAZ2B block	L3MBTL1 inh	JMJD2A Tudor inh	G9a block	HP1b chromo inh
O=C(O)c1cc(NC2(c3ccccc3)C(=O)c3ccccc3C2=O)ccc1Cl	11%[57.1 µM]	/	-21%	-38%[59 µM]	14%
CCc1ccccc1NC(=O)C1CCCN(c2nnc(-n3c(C)ccc3C)s2)C1 (stereo unspecified)	-18%	/	-32%	-16%[59 µM]	-8%
COc1cc(-c2nnc(SCC(=O)N3c4ccccc4Sc4ccccc43)o2)cc(OC)c1OC	-1%	-4%	-24%	21%[59 µM]	14%
COc1cc2c(cc1NC(=O)COC(=O)CNS(=O)(=O)c1ccc(C)cc1)oc1ccccc12	8%	2%	-8%	40µM*	35%
COc1ccccc1CCC(=O)N(CCC1=CCCCC1)c1c(N)n(Cc2ccccc2)c(=O)[nH]c1=O	5%	-6%	-14%	50µM*	4%
CC(C)(C)c1nnc(N/N=C/c2ccccc2O)n(N)c1=O	20µM*	16µM*	22µM*	78%[59 µM]	20%
FC(F)Oc1ccc(NC(=S)NNc2ccnc3cc(Cl)ccc23)cc1	?	-8%	?	40µM*	?
COC(=O)c1ccc(NC(=O)CC2C(=O)N(c3cccc(C)c3)C(=O)N2C2CCCC2)cc1 (stereo unspecified)	-18%	/	0%	7.1µM*	37%
CCc1ccc(-c2nn(CC(=O)Nc3ccccc3)c3c2cnc2ccc(F)cc23)cc1	-11%	/	-13%	5%[59 µM]	53%
COc1cc(Cl)c(S(=O)(=O)N2CCCC2)cc1Cl	0%	-17%	-7%	/	41%
COc1cc(-c2nc(S(=O)(=O)c3ccc(C)cc3)c(N3CCOCC3)o2)cc(OC)c1OC	?	-5%	?	?	2%
CN(C)CCCNCCCNC(=O)/C=N/O	-6%	/	?	32µM*	12%
COC(=O)c1scc(-c2ccc(C)cc2)c1S(=O)(=O)N1CCN(c2cccc(Cl)c2)CC1	-20%	/	-23%	-25%[59 µM]	7%
CN(/N=C/c1cc([N+](=O)[O-])ccc1O)c1ccccc1	-7%	6%	-11%	15%[59 µM]	32%
COc1cccc(Nc2nc(-c3ccccc3)c3cc(C)ccc3n2)c1	42%	/	59%	76%[59 µM]	118%
OCC1CCCCN1CCNCc1cn[nH]c1-c1cccc2ccccc12 (stereo unspecified)	-14%	-11%	-23%	-50%	30%
Cc1ccc(Cl)c(OC(=O)c2ccc(N3CCOCC3)c([N+](=O)[O-])c2)c1	?	-29%	?	28µM*	?
Cc1ccc(/C=N/NC(=O)Nc2ccccc2)o1	?	-8%	-15%[57.1 µM]	11%[59 µM]	23%
Nc1ccccc1SCc1cn2cccnc2n1	9%	-4%	-25%	35µM*	33%
O=C(c1cccs1)N1CCc2c([nH]c3ccccc23)C1c1ccc(Cl)cc1 (stereo unspecified)	-39%	-9%	-36%	?	-18%
COc1cc(/C=C2/C(=N)N3N=C(CC(=O)N4CCOCC4)SC3=NC2=O)ccc1OCc1ccccc1F	?	/	-26%	13%	39%
Cc1ccc2oc(=O)c3cc(C(=O)NCCCN4CCc5ccccc5C4)sc3c2c1	?	-6%	-30%	32µM*	38%
CC(/C=C1\SC(=S)N(c2ccc(C(=O)O)cc2)C1=O)=C\c1ccccc1	22µM*	/	45µM*	32µM*	?
Cc1ccc(O)c(N=Nc2ccc(S(=O)(=O)N3CCCC3)cc2)c1	4µM*	/	?	8.9µM*	-4%
N#C/C(=C/c1cccc(O)c1)C(=O)NCc1ccc(Cl)cc1	-19%	/	-22%	1%	-3%
SMILES	BAZ2B block	L3MBTL1 inh	JMJD2A Tudor inh	G9a block	HP1b chromo inh
COC(=O)c1c(NC(=O)Cc2cccs2)sc2c1CCCC2	79µM*	?	?	15%[59 µM]	-3%
CCOc1ccccc1C(=O)Oc1c(Sc2ccccc2)c(C)nn1C(C)(C)C	8%	/	-2%	-1%[59 µM]	57%
CCOc1ccccc1NC(=O)c1c(NCc2ccc(OC)c(OC)c2OC)sc2c1CCC(C)C2 (stereo unspecified)	-22%	/	-30%	?	14%
CCN(CCCNC(=O)CSc1cc(=O)n(CC)c2ccccc12)c1cccc(C)c1	22µM*	/	32µM*	?	?
CC(C)(C)CN1CCNC(=O)C1CC(=O)N1CCOc2ccccc2C1 (stereo unspecified)	-1%	5%	-6%	50µM*	32%
CCOC(=O)c1c(NC(=O)c2ccccc2C(=O)O)sc2c1CCCC2	-2%	-2%	-17%	4%	18%
COc1ccc(-c2nn3c(-c4cc(-c5ccccc5)n[nH]4)nnc3s2)cc1OC	/	/	-4%[57.1 µM]	/	14%[57 µM]
CCCCCCOc1ccc(N2C(=O)CC(NCc3ccc(S(N)(=O)=O)cc3)C2=O)cc1 (stereo unspecified)	-3%	-3%	-4%	3%	35%
O=C1CC(Sc2nnnn2C2CCCCC2)C(=O)N1c1ccccc1 (stereo unspecified)	-3%	?	-17%	10µM*	1%
C[n+]1ccccc1/C=C/c1ccc([N+](=O)[O-])cc1	-15%	/	-6%	25µM*	35%
Cc1ccc(-c2cc(C(=O)Nc3ccc(S(=O)(=O)Nc4nc(C)cc(C)n4)cc3)c3ccccc3n2)cc1	?	-12%	-18%	50µM*	?
CCOC(=O)C1=C(N)n2c(s/c(=C/c3ccccc3)c2=O)=C(C(=O)OCC)C1c1ccccc1 (stereo unspecified)	-24%[57.1 µM]	-4%	/	12%	/
N#CC1=C(S)N(c2ccccc2)C(c2ccco2)NC1=O (stereo unspecified)	?	?	-1%	28µM*	45%
Cc1ccc(C)c(S(=O)(=O)N2CCCOC2CNC(=O)C(=O)NCCCn2ccnc2)c1 (stereo unspecified)	45µM*	-23%	-33%	2%[59 µM]	?
CSc1ccccc1C(=O)NCc1ccc(S(N)(=O)=O)cc1	10%	/	-1%	?	21%
Fc1cc2[nH]c(=S)[nH]c2c(Br)c1N1CCSCC1	-26%	/	-25%	10µM*	?
COc1ccc(OC)c(NC(=O)C2CCCN2C(=O)OCc2ccccc2)c1 (stereo unspecified)	9%	-4%	-5%	5%[59 µM]	18%
COCCCNCC(O)COc1cccc2[nH]c(C)cc12 (stereo unspecified)	-14%	-6%	-24%	3%	19%
Cc1csc2nc(-c3ccc(NS(=O)(=O)c4cc(F)ccc4F)cc3)cn12	?	/	?	-39%[59 µM]	0%[57 µM]
O=C(NC(C(=O)c1ccccc1)n1c(=O)cc[nH]c1=S)c1ccccc1 (stereo unspecified)	1%	3%	?	14µM*	37%
Cc1cccc(N2CCN(C(=O)CN3C(=O)COc4ccc(S(=O)(=O)N5CCCCCC5)cc43)CC2)c1C	-21%	/	-27%	-32%[59 µM]	12%
Cc1cccc(NC(=O)CSc2nc3ccc(NC(=O)COc4ccc(Cl)cc4)cc3s2)c1	-14%	/	-16%	-25%[59 µM]	26%
O=C1C2Sc3[nH]c(=O)sc3C(c3ccccc3)C2C(=O)N1c1ccccc1 (stereo unspecified)	?	10%	-33%	-4%[0.501 µM]	4%
COc1ccc(C(CNC(=O)CN2C(=O)NC3(CCCC3)C2=O)N(C)C)cc1 (stereo unspecified)	-1%	/	-19%	-10%	39%
O=C(Nc1ccc(S(=O)(=O)Nc2nccs2)cc1)c1nn(-c2ccccc2)ccc1=O	?	/	11%	22µM*	51%
CCOC(=O)c1ccccc1NC(=O)CSc1nccn1Cc1ccco1	-33%	/	-25%	-4%[59 µM]	10%[57 µM]
C[n+]1c(-c2ccccc2)cc2c(=Cc3ccccc3)c3ccccc3n21	/	/	40µM*	/	?
